In PubChem BioAssay AID1018 (Sanford-Burnham Center for Chemical Genomics, 2008):
Screen size: about 200,000 compounds; about 15 (0.007%) were called active. This excerpt belongs to a sample that is enriched for actives. Unmarked numbers belong to inactive results. Rule as the data show it: active = displacement above about 50%; inactive = the rest.

target: E3 ubiquitin-protein ligase XIAP (Homo sapiens) (UniProt P98170); experiment: XIAP antagonists, biochemical, IAP family, fluorescence polarization (AID 1018); conditions: XIAP BIR domain, fluorescence polarization peptide displacement; at 20 µM; active compounds read high
Sequence (P98170 whole entry, looked up, the tested form may be a part): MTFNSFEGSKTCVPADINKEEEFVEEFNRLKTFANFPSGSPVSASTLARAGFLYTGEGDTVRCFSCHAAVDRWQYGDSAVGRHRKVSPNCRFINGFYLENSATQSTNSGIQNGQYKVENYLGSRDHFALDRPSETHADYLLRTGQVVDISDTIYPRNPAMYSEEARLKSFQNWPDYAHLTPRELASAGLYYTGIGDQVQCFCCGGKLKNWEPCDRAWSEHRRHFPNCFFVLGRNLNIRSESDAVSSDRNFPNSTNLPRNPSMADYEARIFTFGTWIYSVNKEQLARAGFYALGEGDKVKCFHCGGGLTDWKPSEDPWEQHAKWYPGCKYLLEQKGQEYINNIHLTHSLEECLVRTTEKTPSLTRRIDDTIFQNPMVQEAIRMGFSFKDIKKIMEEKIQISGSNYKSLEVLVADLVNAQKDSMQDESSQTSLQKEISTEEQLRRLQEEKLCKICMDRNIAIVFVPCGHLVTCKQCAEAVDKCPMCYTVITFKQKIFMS

Question: How did the displacement turn out when CN1C(=O)NC(=O)[C@]2(Cc3ccccc3N3CCN(c4ccccc4)CC32)C1=O (stereo not given in full) was run?
Answer: -2.4%

Question: For CN1C(=O)N(C)C(=O)C2(Cc3cc(N)ccc3N3CCN(c4ccccc4F)CC32)C1=O (stereo not given), which displacement is on record?
Answer: 55.4% (active)

Question: For CCCCCSc1cc(OC)c(CCN(C)C)cc1OC, which displacement is on record?
Answer: -2.2%

Question: For Cc1ccc(-c2nc3ccccc3c(=O)n2-c2ccccn2)cc1, which displacement is on record?
Answer: -3%

Question: How did the displacement turn out when CN1C(=O)N(C)C(=O)C2(Cc3ccccc3N3CCOCC32)C1=O (stereo not given) was run?
Answer: -5.1%
